# Assay outcomes: PubChem, National Center for Advancing Translational Sciences (NCATS)
# PLK1 PBD inh: qHTS for Inhibitors of PLK1-PDB (polo-like kinase 1 - polo-box domain): Primary Screen; actives 2.8% (n = 360,000); AID 720504, 2013; Potency, µM, without a hit: max response, negative = inhibition, usual class: inhibitors; Plk1 PBD binding of FITC phosphopeptide, fluorescence polarization; Serine/threonine-protein kinase PLK1 (Homo sapiens), P53350; note: potency is the fitted concentration of half-maximal effect; series mostly up to about 57 µM; nearly all actives have a fitted effect of over 65% in size
# CCT modulator: High-Throughput Screening for Modulators of Cytosolic Chaperonin Activity; activity change, % (no concentration beside the values), hits read low; AID 651819, 2012; actives 0.3% (n = 360,000); purified chaperonin ATPase assay, HTRF ADP detection, 30 min; in the data active = activity change below about -30%
#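 Enzyme 40 or 20 nM (batch-dependent) in Tris pH 7.4/KCl/MgCl2/DTT; cpd 76 uM single point; ATP 10 uM; 30 min 37 °C; Transcreener ADP HTRF detection, 30 min RT; ratio 665/615.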
# MmCpn inh: Inhibitors of TCP-1 ring complex (TRiC) of Methanococcus maripaludis (MmCpn): qHTS; purified Mm-Cpn ATPase, ADP Transcreener TR-FRET; Potency, µM (doses to about 76.9 µM), without a hit: at the top dose activity, negative = inhibition, hits mostly inhibitors; actives 0.031% (n = 330,000); AID 504842, 2011; note: potency is the fitted concentration of half-maximal effect; nearly all actives have a fitted effect of over 80% in size
#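 Purified archaeal Mm-CPN (25nM final) preincubated 10 min at 37degC with compound, then 10uM ATP for 30 min at 37degC; ADP measured by HTRF Transcreener TR-FRET; buffer 30 mM TRIS pH 7.4, 100mM KCl, 5mM MgCl2, 1mM DTT.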
# Sfp inh: qHTS Assay for Inhibitors of Bacillus subtilis Sfp phosphopantetheinyl transferase (PPTase). 4'-phosphopantetheinyl transferase ffp (Bacillus subtilis), Q9F4F7. Biochemical Sfp PPTase activity, qHTS. Potency, µM, for the others: largest response in the series, negative = inhibition, actives largely listed as inhibitors. actives 3.5% (n = 310,000). AID 1490, 2009;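 note: the enzyme is Sfp with the accession as filed and its product quenches rhodamine fluorescence; potency is the fitted concentration of half-maximal effect; 0% = enzyme reaction without inhibitor and -100% = no enzyme wells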
#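 Compounds were incubated with enzyme (final 15 nM) for 15 min at room temperature before substrate addition started the reaction. Fluorescence at 525 nm excitation, 598 nm emission was recorded immediately and after 30 minutes.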
# G9a inh: qHTS Assay for Inhibitors of Histone Lysine Methyltransferase G9a; G9a H3K9 monomethylation, AlphaScreen, 2 h; Potency, µM (top dose mostly 102 µM), for inactives: at the highest dose activity, negative = inhibition, actives largely listed as inhibitors; actives 8.8% (n = 350,000); AID 504332, 2011; note: potency is the fitted concentration of half-maximal effect; nearly all actives have a fitted effect of over 75% in size
# Target sequence (Q96KQ7 913-1193 limits assumed): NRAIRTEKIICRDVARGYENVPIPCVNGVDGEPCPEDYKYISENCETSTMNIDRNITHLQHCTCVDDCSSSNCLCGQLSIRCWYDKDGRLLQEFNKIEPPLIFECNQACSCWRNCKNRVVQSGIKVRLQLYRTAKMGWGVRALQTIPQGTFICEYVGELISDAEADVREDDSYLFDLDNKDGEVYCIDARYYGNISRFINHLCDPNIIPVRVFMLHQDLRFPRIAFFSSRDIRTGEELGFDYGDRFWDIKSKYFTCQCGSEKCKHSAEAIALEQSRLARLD
#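 Methyltransferase reactions run at room temperature for 2 h (20 nM enzyme, 500 nM biotin-H3K9 peptide, 20 uM SAM) after a 15 min compound preincubation; product detected by AlphaScreen beads and anti-H3K9me1 antibody.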
# VDR inh: Inhibitors of the vitamin D receptor (VDR): qHTS; AID 504847, 2011; Vitamin D3 receptor (Homo sapiens), P11473; VDR-SRC2-3 peptide fluorescence polarization, 2 h; Potency, µM, for the others: max response, negative = inhibition, actives largely listed as inhibitors; actives 0.93% (n = 400,000); note: potency is the fitted concentration of half-maximal effect
# Target sequence (P11473 whole entry, looked up): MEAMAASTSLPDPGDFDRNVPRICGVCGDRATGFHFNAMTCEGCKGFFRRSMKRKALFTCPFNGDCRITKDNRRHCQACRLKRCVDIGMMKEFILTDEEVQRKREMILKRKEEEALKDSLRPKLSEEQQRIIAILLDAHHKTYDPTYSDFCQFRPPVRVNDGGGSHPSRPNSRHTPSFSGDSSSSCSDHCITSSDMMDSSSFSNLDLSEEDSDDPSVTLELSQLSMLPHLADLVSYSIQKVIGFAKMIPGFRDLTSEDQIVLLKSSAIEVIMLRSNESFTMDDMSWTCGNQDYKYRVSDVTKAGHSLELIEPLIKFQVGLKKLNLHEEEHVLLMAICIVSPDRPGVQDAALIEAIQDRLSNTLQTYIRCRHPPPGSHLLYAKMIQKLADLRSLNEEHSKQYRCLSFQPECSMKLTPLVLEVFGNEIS
#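 Measured by FP: displacement of SRC2-3 coactivator peptide from VDR by library compounds, following a two-hour ambient incubation.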
# * = called active by the depositor; ? = inconclusive; . = not tested or not shown; [ ] = another dose, or the depositor's remark. Compounds with a hit are over-represented: about 10% of the library has one in this group of screens. Unless noted, calls come from the whole dose curve; as a rule, active = well fitted curve in the direction sought with a large enough effect; inconclusive = small, poorly fitted or top-dose-only effect, or another doubt; inactive = no such curve, though single readings can be large; an effect the other way counts as inactive or inconclusive. Unless noted, % is set by controls: 0 for no effect and ±100 for the full control effect.
SMILES,PLK1 PBD inh,CCT modulator,MmCpn inh,Sfp inh,G9a inh,VDR inh
CC1CCN(C2=NC(=O)/C(=C/c3ccccc3F)S2)CC1,-12%,1,-11%,0%,17%,-5%
COc1ccc(CC(=S)N2CCOCC2)cc1F,-9%,-1,-3%,5%,-1%[59 µM],-5%
CN(C)c1ccc(NC(=O)C2C3C=CC(C3)C2C(=O)O)cc1 (configuration not stated),-2%,-2,25µM*,50µM*,22µM*,?
O=C(COC(=O)c1cc(Br)ccc1O)NNC(=O)c1ccc([N+](=O)[O-])cc1,4%,-1,4%,.,45µM*,-3%
O=C1C(=O)N(CCCn2ccnc2)C(c2ccccn2)/C1=C(/O)c1ccccc1 (configuration not stated),.,.,0%,13%,50µM*,.
C/C(CCc1oc2ccc(Cl)cc2c1-c1ccc(C)o1)=N\O,-18%,0,-12%[15.4 µM],16µM*,?,-1%
CN(C)S(=O)(=O)c1ccc(C(=O)NCC(=O)N/N=C/c2ccco2)cc1,-13%,0,2%,9%,-4%,8%
Cc1ccc(NC(=O)C2CCCN(C(=O)c3cnn(-c4ccccc4)c3-n3cccc3)C2)cc1 (configuration not stated),.,.,.,.,-3%[59 µM],3%
C#CCOCCOCCOCCNc1nc(N2CCN(C(=O)Cn3cc(CCO)nn3)CC2)nc(N2CCN(C(=O)[C@H]([C@@H](C)O)n3cc(CCCCN)nn3)CC2)n1,1%,-1,-1%,7%,79µM*,-26%
O=C(Nc1ccc(Br)cc1)c1cccc(C(=O)Nc2ccc(Br)cc2)c1,.,.,.,.,-2%[59 µM],-29%
CCOc1ccccc1NC(=O)N1CCc2c(sc3c2CCCC3)C1c1ccccc1 (configuration not stated),.,.,.,.,7%[59 µM],6%
OCC1=CC[N+]2(Cc3ccccc3)CCC(O)[C@@H]12 (some centres not stated),.,.,.,27%,.,1%
N=c1n(Cc2ccccc2)c2ccccc2n1CC(O)COc1ccc(Cl)cc1Cl (configuration not stated),?,-1,-2%,18µM*,9%[12.7 µM],6%
COc1ccc(-c2nc(CSCC(=O)N3CCN(c4cccc(C)c4C)CC3)c(C)o2)cc1OC,.,.,.,.,-28%[59 µM],4%
OCCNCCOCCOc1ccccc1-c1ccccc1,6%,0,-1%,?,8.9µM*,-4%
COc1ccccc1-c1cncnc1N1CCN(C)CC1,.,.,.,-11%,-39%[0.501 µM],?
COc1ccc(-c2[nH]c(-c3ccc(C(=O)O)cc3)nc2-c2ccccc2)cc1,-9%,-1,-14%,-1%,79µM*,2%
Cc1c(Cl)cnn1CC(=O)NC1C(=O)N2C(C(=O)O)=C(CSc3nnnn3C)CSC12 (configuration not stated),?,-3,-3%,50µM*,?,-13%
COc1cc(C)ccc1OCCSc1nc2ccc(NC(=O)c3cccs3)cc2s1,.,.,.,.,2%[59 µM],-6%
Cc1ccccc1C(=O)Nc1ccc(N2CCCC2)cc1,3%,1,-3%,-17%,3.2µM*,6%
CCCS(=O)(=O)c1nc(S(=O)(=O)c2ccc(C)cc2)c(NCc2ccc3c(c2)OCO3)s1,3%,1,-14%,9%,40µM*,-3%
CC(=O)Nc1ccc(Nc2nc(-c3sc(NC(C)=O)nc3C)cs2)cc1,24µM*,-3,-5%,?,50µM*,32µM*
CC(NC(=O)COc1ccc(-c2nnco2)cc1)c1ccc(Cl)cc1Cl (configuration not stated),-3%,0,-1%,8%,45µM*,-1%
COc1ccc(NC(=O)N2CCCC3(CCN(C(=O)c4ccncc4)CC3)C2)cc1,.,.,.,15%,-3%[12.7 µM],-8%
COc1cc(C(=S)N2CCOCC2)ccc1OC(=O)c1ccc(Br)cc1,-10%,0,0%,-3%,-43%,-18%
SMILES,PLK1 PBD inh,CCT modulator,MmCpn inh,Sfp inh,G9a inh,VDR inh
O=C(O)c1ccc(-c2nc(-c3ccccc3)c(-c3ccccc3)[nH]2)cc1,?,0,-11%,8%,-2%[59 µM],-13%
O=C1OC(c2ccccc2)c2ccccc21 (configuration not stated),-7%,1,0%,-12%,-27%,-13%
Cc1cc(NC(=O)NC2(C(F)(F)F)Oc3ccc(Cl)cc3O2)no1 (configuration not stated),-10%,0,0%,0%,7.9µM*,5%
Cc1ccc(-c2ccc(C(=O)O)o2)cc1Cl,-3%,0,1%,-5%,.,-3%
Nc1ccc(C(=O)Nc2nc3ccccc3s2)cc1,-1%,0,2%,18%,-10%[59 µM],4%
O=C1CCNc2cc3ccccc3cc21,21µM*,-1,-24%,14%,?,?
O=C(COC(=O)CNC(=O)c1ccccc1F)Nc1nnc(-c2ccccc2)o1,4%,-1,1%,.,56µM*,?
Cc1nc2ccccc2c2c(N)c3ccccc3n12,12µM*,0,-6%,-1%,18µM*,?
Cc1ccc(-c2cnc3n2CCCCC3)cc1,2%,0,-2%,30%,-1%,-3%
Cc1ccc(NC(=O)COc2coc(CN3CCc4ccccc4C3)cc2=O)c(C)c1,-10%,-5,1%,.,50µM*,-25%
CCn1cc(S(=O)(=O)c2ccc(OC)cc2)c(=O)c2cc(F)c(N3CCC(C)CC3)cc21,.,.,.,.,-2%[59 µM],10%
CCOc1ccccc1CNC(=O)Cn1c(-c2ccccc2)cc(C(C)=O)c1C,.,.,.,.,1%[59 µM],10%
Cn1c(=O)n(CCc2ccccc2)c(=O)c2c1nc1n2CCN1c1ccc(Cl)cc1,.,.,.,.,-5%[59 µM],10%
Cc1cc(C)c(OCC(=O)N(Cc2ccc(N(C)C)cc2)CC2CCCO2)c(C)c1 (configuration not stated),.,.,.,.,13µM*,3%
O=C(c1cnc2n(c1=O)CCS2)N(C1CCCCC1)C1CCCCC1,-5%,-1,0%,4%,79µM*,-5%
C/C=C\C(=O)Nc1cccc(C2=NOC3(C2)C[C@@H](C(N)=O)N(C(=O)C2(C)CC2)C3)c1 (some centres not stated),2%,0,2%,13%,-1%[12.7 µM],-4%
Cc1c(C(=O)NCC(c2ccco2)N(C)C)oc2c(Cl)cccc12 (configuration not stated),-7%,1,0%,.,50µM*,-8%
O=C(CCN1C(=O)/C(=C/c2cccs2)SC1=S)Nc1cccc(C(=O)O)c1,-2%,-3,-1%,9%,50µM*,14%
COc1ccccc1NC(=O)C1CCN(S(=O)(=O)c2ccc3c(c2)oc(=O)n3C)CC1,.,.,.,.,-4%[59 µM],8%
